“And” between values parts separate entries of the source, which are not always exact repeats. Equal values may be shown once. Screen size: about 5,500 compounds; about 2,000 (36%) were called active. About 18% were inconclusive and are not listed. No stated cut-off is given here; in the data, active means normalized growth mostly below about 0.91 (no sharp cut-off); inconclusive means no clear call, values can overlap the other calls; inactive means mostly above about 0.92. The list shows a part of the results.
Assay: chemical genetic growth profiling, strain panel (AID 1159580);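 further: tested at 20 µM; growth read once vehicle control cultures reached saturation at 30 °C; 1 = growth at the plate median or of vehicle wells; lower values mean less growth of the strain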
Settings: S. cerevisiae deletion strains, growth OD

Measured: normalized growth

NCc1ccc(S(N)(=O)=O)cc1
inactive: locus YAL021C, strain ccr4, active compounds read low 1.01 | locus YAL026C, strain drs2, active compounds read low 0.992 | locus YAL030W, strain snc1, active compounds read low 1.01 | locus YBL061C, strain skt5, active compounds read low 1.01 | locus YBR009C, strain hhf1, active compounds read low 0.972 | locus YBR021W, strain FUR4, active compounds read low 1.01 | locus YBR023C, strain chs3, active compounds read low 1.02 | locus YBR171W, strain sec66, active compounds read low 1 | locus YBR229C, strain ROT2, active compounds read low 0.986 | locus YBR231C, strain swc5, active compounds read low 1.02 | locus YBR279W, strain paf1, active compounds read low 1 | locus YCL011C, strain gbp2, active compounds read low 1.01 | locus YCL016C, strain dcc1, active compounds read low 1.03 | locus YCL029C, strain bik1, active compounds read low 0.993 | locus YCL061C, strain MRC1, active compounds read low 1.02 | locus YCL069W, strain vba3, active compounds read low 0.994 | locus YCR088W, strain abp1, active compounds read low 1.01 | locus YDL005C, strain med2, active compounds read low 1.02 | locus YDL035C, strain GPR1, active compounds read low 1.01 | locus YDL040C, strain nat1, active compounds read low 1 | locus YDL074C, strain BRE1, active compounds read low 1.01 | locus YDL101C, strain DUN1, active compounds read low 0.987 | locus YDL134C, strain PPH21, active compounds read low 0.994 | locus YDL185W, strain tfp1, active compounds read low 0.977 | locus YDL192W, strain arf1, active compounds read low 0.979 | locus YDR001C, strain nth1, active compounds read low 0.998 | locus YDR069C, strain doa4, active compounds read low 1.01 | locus YDR101C, strain arx1, active compounds read low 1.02 | locus YDR137W, strain rgp1, active compounds read low 1.03 | locus YDR150W, strain NUM1, active compounds read low 1.01 | locus YDR159W, strain sac3, active compounds read low 0.983 | locus YDR162C, strain NBP2, active compounds read low 1.01 | locus YDR195W, strain ref2 0.989 | locus YDR297W, strain sur2, active compounds read low 1.01 | locus YDR318W, strain mcm21, active compounds read low 0.99 | locus YDR334W, strain swr1, active compounds read low 1 | locus YDR335W, strain msn5, active compounds read low 1.01 | locus YDR388W, active compounds read low 0.993 | locus YDR392W, strain spt3, active compounds read low 0.969 | locus YDR502C, strain sam2, active compounds read low 0.99 | locus YEL003W, strain gim4, active compounds read low 0.982 | locus YEL037C, strain rad23, active compounds read low 0.992 | locus YEL061C, strain CIN8 (second series), active compounds read low 1 | locus YEL061C, strain CIN8, active compounds read low 1.01 | locus YER015W, strain faa2, active compounds read low 0.99 | locus YER016W, strain bim1, active compounds read low 1.02 | locus YER110C, active compounds read low 0.983 | locus YER111C, strain swi4, active compounds read low 0.998 | locus YER155C, strain BEM2 (second series), active compounds read low 1.01 | locus YER155C, strain BEM2, active compounds read low 0.984 | locus YER167W, strain BCK2, active compounds read low 1.02 | locus YFR010W, strain ubp6, active compounds read low 0.995 | locus YGL078C, strain dbp3, active compounds read low 0.98 | locus YGL086W, strain mad1, active compounds read low 0.995 | locus YGL167C, strain pmr1, active compounds read low 0.997 | locus YGL173C, strain kem1, active compounds read low 1.02 | locus YGL227W, strain vid30, active compounds read low 1.01 | locus YGL240W, strain doc1, active compounds read low 1.04 | locus YGL248W, strain PDE1, active compounds read low 0.984 | locus YGL253W, strain hxk2, active compounds read low 1.01 | locus YGR135W, strain pre9, active compounds read low 0.961 | locus YGR252W, strain gcn5, active compounds read low 0.928 | locus YHR013C, strain ard1, active compounds read low 1.04 | locus YHR027C, strain rpn1, active compounds read low 1.02 | locus YHR030C, strain SLT2, active compounds read low 1.01 | locus YHR079C, strain IRE1 (second series), active compounds read low 0.991 | locus YHR079C, strain IRE1, active compounds read low 1.04 | locus YHR094C, strain hxt1, active compounds read low 0.996 | locus YHR129C, strain ARP1, active compounds read low 0.986 | locus YHR142W, strain chs7, active compounds read low 1.01 | locus YHR200W, strain rpn10, active compounds read low 0.984 | locus YIL066C, strain RNR3, active compounds read low 0.989 | locus YIL073C, strain SPO22, active compounds read low 1.01 | locus YIL125W, strain kgd1, active compounds read low 0.983 | locus YIR030C, strain dcg1, active compounds read low 0.991 | locus YJL092W, strain hpr5, active compounds read low 1.01 | locus YJL095W, strain BCK1 (second series), active compounds read low 1.01 | locus YJL095W, strain BCK1, active compounds read low 0.988 and 1.01 | locus YJL115W, strain asf1, active compounds read low 1 | locus YJL129C, strain trk1, active compounds read low 1.05 | locus YJL134W, strain LCB3, active compounds read low 1 | locus YJL154C, strain vps35, active compounds read low 1 | locus YJL164C, strain tpk1, active compounds read low 0.98 | locus YJL166W, strain qcr8, active compounds read low 1.04 | locus YJL168C, strain set2, active compounds read low 0.991 | locus YJL187C, strain SWE1 (second series), active compounds read low 0.981 | locus YJL187C, strain SWE1, active compounds read low 1.01 | locus YJR043C, strain POL32, active compounds read low 1.01 | locus YJR066W, strain TOR1, active compounds read low 0.957 | locus YJR075W, strain HOC1, active compounds read low 0.995
